PubChem BioAssay (NCATS)
Results filed as inconclusive are left out. Activity calls are given as the source filed them. Calls come from the whole dose curve; as a rule, active = well fitted inhibition curve with a large enough effect; inconclusive = small, poorly fitted or top-dose-only effect; inactive = flat fitted curve, though single readings scatter.

Target: Dual specificity protein kinase CLK4 (Homo sapiens) (UniProt Q9HAZ1)
Test: qHTS Assay for Inhibitors of CDC-like Kinase 4 (Kinase-Glo Assay) (AID 1770); note: nearly all actives have a fitted effect of over 65% in size
Settings: recombinant Clk4, Kinase-Glo ATP depletion luminescence; series mostly up to 66.7 µM; activity, negative = inhibition: at the top concentration
Experimental: NIH Molecular Libraries Probe Production Centers Network [MLPCN] NIH Chemical Genomics Center [NCGC] MLPCN Grant: 1R03MH084827-01 Assay Submitter (PI): Tom Misteli NCGC Assay Overview: Clk4 (Invitrogen, cat# PV3839) was assayed using ATP and the RS repeat peptide (AnaSpec cat # 61722) as substrates. Following the Clk4 reaction, the remaining ATP levels were detected using Promega Kinase-Glo technology wherein the remaining ATP from the kinase reaction is detected using Ultra-Glo luciferase and D-luciferin which generates a bioluminescence signal from the ATP. The positive control for the assay was TG003 (Sigma-Aldrich, cat# 300801-52-9) which has been described as an inhibitor of Clk 4[1].
NCGC Assay Protocol Summary: Two uL/well of substrate-buffer solution (100 uM RS peptide, 1 uM ATP, 25 mM Tris pH7.5, 10 mM MgCl2, 0.5 mM EGTA, 2.5 mM DTT, 0.01% Triton X-100 final concentration) was dispensed into 1536-well, assay plates (Greiner, solid white medium-binding plates) with Aurora Discovery BioRAPTR Flying Reagent Dispenser (FRD; Beckton-Dickenson). Using a Kalypsys pin tool equipped with a 1536-pin tool, 23 nL of compound solution was transferred to the assay plate. One uL/ well Clk4-buffer solution (25 nM Clk4, 25 mM Tris pH 7.5, 10 mM MgCl2, 0.5 mM EGTA, 2.5 mM DTT, 0.01% Triton X-100, final concentrations) was then added using the FRD yielding a total kinase reaction volume of 3 uL/ well. After 4.5 hours of room temperature incubation, 3 uL Kinase-Glo reagent was added for a final assay volume of 6 uL/ well. Luminescence was detected with the ViewLux plate reader (Perkin Elmer, Waltham, MA) after 5 min incubation using a 5 second exposure time and 2x binning.
% is set by controls: 0 for no effect and ±100 for the full control effect; potency is the fitted concentration of half-maximal effect.

Chain of Dual specificity protein kinase CLK4 (Homo sapiens) (Q9HAZ1 whole entry, looked up): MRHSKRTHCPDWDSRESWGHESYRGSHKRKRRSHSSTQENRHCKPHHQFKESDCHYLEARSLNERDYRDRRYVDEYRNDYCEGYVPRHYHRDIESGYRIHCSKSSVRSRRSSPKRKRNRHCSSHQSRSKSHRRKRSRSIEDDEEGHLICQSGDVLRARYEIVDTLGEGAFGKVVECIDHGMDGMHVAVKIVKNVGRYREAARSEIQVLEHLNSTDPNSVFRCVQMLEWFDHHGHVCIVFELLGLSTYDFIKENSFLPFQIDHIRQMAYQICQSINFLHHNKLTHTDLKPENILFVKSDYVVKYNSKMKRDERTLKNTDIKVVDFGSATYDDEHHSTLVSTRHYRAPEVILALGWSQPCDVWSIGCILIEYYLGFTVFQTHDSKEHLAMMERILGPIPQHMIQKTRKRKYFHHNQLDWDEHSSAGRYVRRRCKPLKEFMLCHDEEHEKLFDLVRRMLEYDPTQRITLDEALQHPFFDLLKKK

| Structure (SMILES) | activity, negative = inhibition | Potency |
| --- | --- | --- |
| CCNc1ncc2nc(-c3ccccc3)c(=O)n(Cc3cccc(OC)c3)c2n1 | -6.15% (inactive) |  |
| COc1ccc(-c2nc3cnc(OC)nc3n(CCc3ccccc3)c2=O)cc1 | 0.0013% (inactive) |  |
| CN(C)c1ncc2nc(-c3cccs3)c(=O)n(CCc3ccccc3)c2n1 | -11.6% (inactive) |  |
| COCCn1c(=O)cnc2cnc(N3CCOCC3)nc21 | -21.3% (inactive) |  |
| COc1ccc(-c2nc3cnc(N4CCOCC4)nc3n(CCc3ccccc3)c2=O)cc1 | -10.6% (inactive) |  |
| N#Cc1cccc(-c2ccc3ncnc(N4CCNCC4)c3c2)c1 |  | 12.6 µM (active) |
| COc1ccc(-c2nc3cnc(OC)nc3n(-c3ccc(OC)cc3)c2=O)cc1 | 2.13% (inactive) |  |
| COc1ccccc1-c1nccc(NCc2ccccc2)n1 | -1.84% (inactive) |  |
| COc1ccc2[nH]cc(CCNc3ncnc4ccc(-c5c(C)noc5C)cc34)c2c1 |  | 7.94 µM (active) |
| COc1ccccc1-c1cncnc1Nc1ccccc1 | -9.93% (inactive) |  |
| N#CCCn1c(=O)c(-c2ccc(Cl)cc2)nc2cnc(N3CCNCC3)nc21 | -7.07% (inactive) |  |
| CN(C)c1ncc2nc(-c3ccc(F)cc3)c(=O)n(-c3ccccc3)c2n1 | -6.62% (inactive) |  |
| CN(C)C(=O)c1ccc(-c2cncnc2N(C)Cc2ccco2)cc1 | -18.7% (inactive) |  |
| CN(C)c1cc(-c2cccc(NS(C)(=O)=O)c2)ncn1 | -15.9% (inactive) |  |
| COc1ncc2ncc(=O)n(CCc3ccccc3)c2n1 |  | 14.1 µM (active) |
| CCNc1ncc2nc(-c3cc(F)cc(F)c3)c(=O)n(CCc3ccccc3)c2n1 | -27.9% (inactive) |  |
| O=c1c(-c2ccc(Cl)cc2)nc2cnc(N3CCNCC3)nc2n1-c1ccccc1 | -3.96% (inactive) |  |
| COc1cccc(-c2ccc3ncnc(NC4CC4)c3c2)c1 |  | 0.447 µM (active) |
| COc1ccc(-c2nc3cnc(N(C)C)nc3n(-c3ccccc3)c2=O)cc1 | 0.37% (inactive) |  |
| COc1ccccc1-c1ccc2ncnc(NCc3cnc(C)cn3)c2c1 |  | 15.8 µM (active) |

| Structure (SMILES) | activity, negative = inhibition | Potency |
| --- | --- | --- |
| COc1ccc(-c2nc3cnc(N(C)C)nc3n(Cc3cccs3)c2=O)cc1 | 1.45% (inactive) |  |
| Cn1cc(-c2nc3cncnc3n(Cc3ccccc3Cl)c2=O)c2ccccc21 | -4.68% (inactive) |  |
| O=c1c(-c2ccccc2)nc2cnc(Oc3cccc(Cl)c3)nc2n1C[C@H]1CCCO1 | -3.38% (inactive) |  |
| CN1CCN(c2ncc3ncc(=O)n(-c4ccccc4)c3n2)CC1 | -29.2% (inactive) |  |
| COCCn1c(=O)c(C)nc2cnc(Nc3cccc(OC)c3)nc21 |  | 15.8 µM (active) |
| CCNc1ncc2nc(-c3cccc(C#N)c3)c(=O)n(Cc3cccc(OC)c3)c2n1 | 0.824% (inactive) |  |
| COCCn1c(=O)c(-c2ccccc2)nc2cncnc21 | -3.1% (inactive) |  |
| O=c1c(-c2ccccc2)nc2cnc(N3CCOCC3)nc2n1C[C@H]1CCCO1 | -0.917% (inactive) |  |
| Cc1ccccc1-c1nc(NC2CC2)c2ccccc2n1 |  | 12.6 µM (active) |
| COCCn1c(=O)c(-c2cccc(C#N)c2)nc2cnc(N3CCOCC3)nc21 | -24.8% (inactive) |  |
| CCNc1ncc2nc(-c3ccc(F)cc3)c(=O)n(-c3ccc(OC)cc3)c2n1 | -6.47% (inactive) |  |
| COc1ccc2[nH]cc(CCNc3ccnc(-c4ccoc4)n3)c2c1 |  | 14.1 µM (active) |
| COCCn1c(=O)c(-c2cccs2)nc2cnc(N3CCOCC3)nc21 | -11.5% (inactive) |  |
| Cc1nc2cncnc2n(Cc2ccccc2Cl)c1=O | 1.24% (inactive) |  |
| COc1ccccc1-c1cncnc1N(C)Cc1ccco1 | -0.0699% (inactive) |  |
| CN(C)c1ncc2nc(-c3cc(F)cc(F)c3)c(=O)n(-c3ccccc3)c2n1 | -5.92% (inactive) |  |
| COc1ncc2nc(-c3cn(C)c4ccccc34)c(=O)n(CCC#N)c2n1 | -6.88% (inactive) |  |
| COCCn1c(=O)c(-c2ccc(OC)cc2)nc2cnc(OCc3ccccc3)nc21 | 2.54% (inactive) |  |
| N#Cc1cccc(-c2nc(NCc3cccs3)c3ccccc3n2)c1 | -15.9% (inactive) |  |
| N#CCCn1c(=O)c(-c2ccc(F)cc2)nc2cnc(N3CCNCC3)nc21 | -6.22% (inactive) |  |
